High-throughput results as filed in PubChem.
Ba/F3 V617F tox: lowers viability of Ba/F3 cells expressing EpoR and JAK2V617F; ATP luminescence; inhibition, % at 5.6 µM; 220,000 tested, 1.1% active;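 active means inhibition above the campaign mean plus 3 SD over all tested compounds, cut at about 24% in these data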;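 further: cytokine-independent growth of Ba/F3 cells driven by EpoR plus mutant JAK2; 0% = DMSO-treated cells and 100% = JAK inhibitor I control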
BaF3 parental: counter-screen for JAK2V617F inhibitors: parental Ba/F3 viability inhibitors; inhibition, % at 5.6 µM; 220,000 tested, 1.1% active; CellTiter-Glo ATP luminescence; AID 1486;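 active means inhibition above a per-campaign cutoff, the mean inhibition of all tested compounds plus 3 SD, cut at about 27% in these data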;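 further: 0% = DMSO wells and 100% = JAK Inhibitor I control wells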
IEC-6 tox: counter-screen for KLF5 inhibitors: cytotoxicity in IEC-6 cells; IEC-6 cytotoxicity, luminescence viability; 290,000 tested, 0.78% active; inhibition, % at 5 µM; AID 1825;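 further: 0% = plate median of test compound wells and 100% = cytotoxic reference compound wells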
aSyn UTR inh: MLPCN primary screen, SNCA 5' untranslated region; AID 1813; alpha-synuclein 5'UTR reporter, inhibitor activity; 300,000 tested, 0.82% active; inhibition, % (tested at 7.5 µM); in the data active means inhibition above about 60%;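 further: H4 neuroglioblastoma cells stably carrying SNCA 5'UTR luciferase fusion; 0% = DMSO wells and 100% = positive control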
APP transl inh: APP translation inhibition; 190,000 tested, 0.82% active; inhibition, % at 2 µM; SH-SY5Y APP 5'UTR-luciferase reporter, luminescence;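 active means inhibition above a set limit, derived from the sample mean plus 3 SD, cut at about 45% in these data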
KLF5 inh: inhibitors of KLF5 expression | DLD-1 KLF5 promoter-luciferase reporter, luminescence | inhibition, % at 5 µM | 290,000 tested, 0.23% active | AID 1700;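 active means inhibition above a per-plate limit of that plate's mean compound inhibition plus 3 SD, cut at about 60% in these data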;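 further: 0% = DMSO wells and 100% = LY294002 at 200 µM; higher means less KLF5 promoter-driven luciferase light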
IEC-6 cytotox cf: IEC-6 cytotoxicity, confirmation assay | shares compounds with IEC-6 tox | IEC-6 rat intestinal epithelial viability, luminescence | inhibition, % at 5 µM | 1,900 tested, 63% active;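 further: 0% = vehicle and 100% = reference cytotoxic drug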
Numbers without * were called inactive. A selection: hits, their analogues and other compounds. The true share with any hit is near 2.2%. Unless noted, no stated cut-off is given here; in the data, active means inhibition above about 22%; inactive means the rest.

CCOc1ccc(N(CC(=O)Nc2ccccc2OC)S(=O)(=O)c2ccccc2)cc1 was read as IEC-6 tox 78*, aSyn UTR inh 123*, KLF5 inh 59 and IEC-6 cytotox cf 53*.
c1ccc(CN2CCC(Nc3nc(-c4cccnc4)nc4ccccc34)CC2)cc1 was read as Ba/F3 V617F tox 3, BaF3 parental 9, IEC-6 tox 24*, aSyn UTR inh -83, APP transl inh 5, KLF5 inh -31 and IEC-6 cytotox cf 19.
`CC1CC(=O)N(CC(=O)NCc2ccccc2)c2ccccc2S1(=O)=O` (centres undefined) gave IEC-6 tox -6, aSyn UTR inh -4 and KLF5 inh -4.
O=C(N/N=C/C(Br)=C\c1ccccc1)c1n[nH]c2c1CCC2 was read as Ba/F3 V617F tox 85*, BaF3 parental 78*, IEC-6 tox 75*, aSyn UTR inh 18, APP transl inh 96*, KLF5 inh 44 and IEC-6 cytotox cf 82*.
For CC[n+]1ccc(/C=C2\Sc3ccccc3N2CCCS(=O)(=O)[O-])c2ccccc21 the results were Ba/F3 V617F tox 1, BaF3 parental 2, IEC-6 tox -1, aSyn UTR inh -2, APP transl inh -11 and KLF5 inh -21.
Screening O=C(NNc1c2ccccc2nc2ccccc12)c1ccccc1O returned Ba/F3 V617F tox 0, BaF3 parental 3, IEC-6 tox 7, aSyn UTR inh -93, APP transl inh 1 and KLF5 inh -3.
`C=CCSc1nccc(-c2nn(-c3ccc(C)cc3)ccc2=O)n1` gave Ba/F3 V617F tox 37*, BaF3 parental 46*, IEC-6 tox 39*, aSyn UTR inh 61, APP transl inh 88*, KLF5 inh 20 and IEC-6 cytotox cf 34*.
For COc1cccc2sc(Nc3nnc(-c4cccs4)o3)nc12 the results were Ba/F3 V617F tox 11, BaF3 parental 10, IEC-6 tox 69*, aSyn UTR inh 41, APP transl inh -71, KLF5 inh -8 and IEC-6 cytotox cf 59*.
Screening O=C(NNC(=O)c1cc(Cl)ccc1O)c1cccc(S(=O)(=O)N2CCOCC2)c1 returned aSyn UTR inh -14.
`CCOC(=O)Nc1ccc2nc(Sc3ccc(Cl)cc3)sc2c1` gave Ba/F3 V617F tox 21, BaF3 parental 25, IEC-6 tox 38*, aSyn UTR inh -41, KLF5 inh 15 and IEC-6 cytotox cf 24*.
`N#Cc1ccccc1OCC(=O)N(C1CCCCC1)C1CCS(=O)(=O)C1` (centres undefined) gave aSyn UTR inh 3.
Screening CC(=O)c1ccc(OCC(O)CN2CCN(S(=O)(=O)c3c(C)c(C)cc(C)c3C)CC2)cc1 (centres undefined) returned IEC-6 tox 4, aSyn UTR inh 12 and KLF5 inh 8.
`C/C(=N\Nc1ccc(Cl)c(C(=O)O)c1)c1ccccn1` gave Ba/F3 V617F tox -1, BaF3 parental 2, IEC-6 tox 1, aSyn UTR inh -1 and KLF5 inh -189.
Screening CCOc1ccc2nc(N/C(N)=N/C(=S)Nc3ccc(C)c(C)c3)nc(C)c2c1 returned Ba/F3 V617F tox -1, BaF3 parental 8, IEC-6 tox -3, aSyn UTR inh 15, APP transl inh 5 and KLF5 inh -4.
Screening CCc1ccccc1N(C)S(=O)(=O)c1ccc(-c2cc(C)no2)s1 returned IEC-6 tox 47*, aSyn UTR inh -2, KLF5 inh 52 and IEC-6 cytotox cf 18.
CC1=C(C(=O)OC(C)C)C(c2ccc(Cl)cc2)n2c(s/c(=C\c3ccc(OCC(=O)O)cc3)c2=O)=N1 (centres undefined) was read as IEC-6 tox -7, aSyn UTR inh 1 and KLF5 inh -54.
Screening COc1ccc(COc2cc(-c3cccc(OC)c3)nc3ccc(NC(=O)c4ccc(C)cc4)cc23)cc1 returned Ba/F3 V617F tox 5, BaF3 parental 11, IEC-6 tox 8, aSyn UTR inh 2, APP transl inh 8 and KLF5 inh 24.
Screening CCCCOc1ccc(Br)cc1/C(C)=N/NC1=NCCN1 returned Ba/F3 V617F tox 80*, BaF3 parental 75*, IEC-6 tox 83*, aSyn UTR inh 121*, APP transl inh 96*, KLF5 inh 32 and IEC-6 cytotox cf 66*.
COc1ccc([N+](=O)[O-])cc1Nc1c2ccccc2nc2ccccc12 was read as IEC-6 tox 79*, aSyn UTR inh 77*, KLF5 inh 66* and IEC-6 cytotox cf 72*.
For COc1ccc(Cn2c(C3CC3)nc3ccc(NC(=O)c4cccnc4)cc3c2=O)cc1 the results were IEC-6 tox 37*, aSyn UTR inh -176, KLF5 inh -5 and IEC-6 cytotox cf 21.
For CCOc1ccc2[nH]c3c(N4CCc5ccccc5C4)ncnc3c2c1 the results were Ba/F3 V617F tox 5, BaF3 parental -3, IEC-6 tox 40*, aSyn UTR inh 33, KLF5 inh 12 and IEC-6 cytotox cf 90*.
Screening Cn1c(CCC(=O)Nc2cc(S(C)(=O)=O)ccc2Cl)nc2cc(S(=O)(=O)N3CCOCC3)ccc21 returned aSyn UTR inh 3.
CCn1c(=O)cc(OCC(=O)NCc2ccc(C)o2)c2ccccc21 was read as Ba/F3 V617F tox 2, BaF3 parental 6, IEC-6 tox 23*, aSyn UTR inh 25, APP transl inh 8, KLF5 inh -9 and IEC-6 cytotox cf 13.
COc1ccc(-c2csc(-c3ccc(O)cc3)n2)cc1 was read as Ba/F3 V617F tox 64*, BaF3 parental 47*, IEC-6 tox 50*, aSyn UTR inh -215, KLF5 inh -58 and IEC-6 cytotox cf 44*.
`CC(C)(C)C(=O)/C(=C/c1ccc(Cl)cc1)n1cncn1` gave IEC-6 tox 29*, aSyn UTR inh -173, KLF5 inh 19 and IEC-6 cytotox cf 19.
For COc1ccc(C(=O)N/N=C/C(Br)=C/c2ccccc2)cc1 the results were Ba/F3 V617F tox 1, BaF3 parental 7, IEC-6 tox -2, aSyn UTR inh -58, APP transl inh 24 and KLF5 inh -44.
Cc1cc(-c2ccc(C(C)C)c(S(=O)(=O)N3CCN(c4ccccn4)CC3)c2)on1 was read as IEC-6 tox 23*, aSyn UTR inh -47, KLF5 inh 15 and IEC-6 cytotox cf 12.
For COc1ccc(N(C(=O)Cc2cccs2)C(C(=O)NC2CCCC2)c2ccncc2)cc1OC (centres undefined) the results were IEC-6 tox 2, aSyn UTR inh -5 and KLF5 inh 2.
Screening CC1=Nc2cc(C(=O)NCCCN3CCN(C)CC3)ccc2Sc2ccc(C)cc21 returned IEC-6 tox -3, aSyn UTR inh 0 and KLF5 inh -35.
Screening O=C(Oc1ccc(NC2=C(Cl)C(=O)c3ccccc3C2=O)cc1)c1ccc([N+](=O)[O-])cc1 returned Ba/F3 V617F tox 2, BaF3 parental 6, IEC-6 tox -4, aSyn UTR inh -109, APP transl inh 41 and KLF5 inh -50.
Screening COc1ccc(C2CCCN2CC(O)COc2ccccc2C(C)C)cc1 (centres undefined) returned IEC-6 tox -4, aSyn UTR inh 16 and KLF5 inh 20.
Cc1ccnc(Nc2nc(-c3ccc(O)c(O)c3)cs2)c1 was read as IEC-6 tox 36*, aSyn UTR inh -148, KLF5 inh -86 and IEC-6 cytotox cf 18.
